The values that follow come from PubChem BioAssay (Tox21).

SMILES strings stand for the structures. Several values for one entry are separate records, joined by “and”; a condition that tells them apart may be missing. Equal values may be shown once. Unmarked numbers belong to inactive results. Inconclusive results are not listed. Entries that show only a call come without a potency. Activity calls are given as the source filed them. Calls follow the shape of the dose curve; as a rule, active = well fitted curve in the direction sought with a large enough effect in the repeat runs; inconclusive = weak or mixed curves; inactive = no such curve, though single readings can be large; an effect the other way counts as inactive or inconclusive.

One test can be described thus: Caspase-3/7 induction in HepG2 cells by small molecules, qHTS assay (AID 1346978). Also: nearly all actives have a fitted effect of over 15% in size. The conditions noted are these: HepG2 caspase-3/7 activation, Caspase-Glo luminescence, 17 h; series mostly up to 92.4 µM. The method, boiled down:
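Caspase-3/7 induction was measured by Caspase-Glo 3/7 luminescence (30 min, room temperature) after a 17 hr compound exposure of wild-type HepG2 cells seeded at 2,000 per well and pre-incubated 5 hr.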
(In general: Quantitative high-throughput screening tests each substance at several concentrations.)
Take `CC(C)(C)c1ccc(O)c(O)c1`: the Potency entry was “inactive”.

`Oc1ccc(C2CNCCc3c2cc(O)c(O)c3Cl)cc1` (stereo unspecified): the Potency result was “inactive”.

For the compound `CCOC(C)(C)C`, the Potency result was “inactive”.

In the case of `CC(=O)Nc1c(I)cc(I)c(C(=O)O)c1I`, the Potency result was “inactive”.

Take `N=C(N)c1ccccc1`: the Potency entry is “inactive”.

With `Cc1cnc(NS(=O)(=O)c2ccc(N)cc2)nc1`, the Potency result was “inactive”.

`COc1cc(C(=O)N2CCCCCCC2)cc(OC)c1OC`: the Potency result was “inactive”.

`NS(=O)(=O)c1ccc(C(=O)O)cc1`: the Potency result was “inactive”.

As for `CC(NC(CCc1ccccc1)C(=O)O)C(=O)N1C(=O)N(C)CC1C(=O)O` (stereo unspecified), the Potency result was “inactive”.

As for `N#Cc1ccc(C2CCCc3cncn32)cc1` (stereo unspecified), the Potency result is “inactive”.

For the compound `Cc1ccc(Cl)cc1Cl`, the Potency result is “inactive”.

`COCCc1ccc(OCC(O)CNC(C)C)cc1` (stereo unspecified): the Potency entry is “inactive”.

As for `CCCC(=O)O[C@]1(C(=O)CO)CC[C@H]2[C@@H]3CCC4=CC(=O)CC[C@]4(C)[C@H]3[C@@H](O)C[C@@]21C`, the Potency entry was “inactive”.

`CCOC(=O)c1cccc(N)c1`: the Potency result is “inactive”.

For the compound `CCN(CC)CCOCCOC(=O)C1(c2ccccc2)CCCC1`, the Potency entry was “inactive”.

Turning to `CCCN(CCC)CCc1cccc2c1CC(=O)N2`, the Potency result was “inactive”.

For the compound `NC(=O)c1cn(Cc2c(F)cccc2F)nn1`, the Potency result is “inactive”.

Regarding `CC(C)CNCC(C)C`, the Potency entry is “inactive”.

With `O=c1n(CCO)c(=O)n(CCO)c(=O)n1CCO`, the Potency entry was “inactive”.

On to `NS(=O)(=O)c1cc(C(=O)O)cc(N2CCCC2)c1Oc1ccccc1`, for which the Potency entry is “inactive”.

Regarding `CN1CC(=O)NC1=N`, the Potency entry is “inactive”.

As to `CCCCCCOC(=O)CCCCC(=O)OCCCCCC`, the Potency result is “inactive”.

As for `COc1c(N2C[C@@H]3CCCN[C@@H]3C2)c(F)cc2c(=O)c(C(=O)O)cn(C3CC3)c12`, the Potency result was “inactive”.

Take `CO[C@]12C[C@@H](COC(=O)c3cncc(Br)c3)CN(C)[C@@H]1Cc1cn(C)c3cccc2c13`: the Potency entry was “inactive”.

With `CC(C)(O)C#CC(C)(C)O`, the Potency result was “inactive”.

Take `COc1ccc(CCN(C)CCCC(C#N)(c2cc(OC)c(OC)c(OC)c2)C(C)C)cc1OC` (stereo unspecified): the Potency result was “inactive”.

`NC(=O)Nc1ccccc1`: the Potency entry was “inactive”.

Turning to `N=c1nc(N2CCCCC2)cc(N)n1O`, the Potency result is “inactive”.

With `CCC(C)S` (stereo unspecified), the caspase activation is -0.355% [at 3.27 µM].

Take `CCN1CCC[C@H]1CNC(=O)c1c(O)c(Cl)cc(Cl)c1OC`: the Potency entry was “inactive”.

Regarding `CCc1cccc2c(CCO)c[nH]c12`, the Potency result is “inactive”.

Regarding `NS(=O)(=O)c1cc2c(cc1Cl)NC(C1CC3C=CC1C3)NS2(=O)=O` (stereo unspecified), the Potency entry was “inactive”.

As to `O=C(O)CCCc1ccccc1`, the Potency result was “inactive”.

Consider `Cn1cc(S(C)=O)c(=O)c2ccc(F)cc21` (stereo unspecified), for which the Potency entry was “inactive”.

In the case of `CC(=O)OCC(CCn1cnc2cnc(N)nc21)COC(C)=O`, the Potency entry was “inactive”.

A further test is described as follows: Caspase-3/7 induction in CHO-K1 cells by small molecules, qHTS cell viability counter screen (AID 1346979). Also: nearly all actives have a fitted effect of over 35% in size. Also: potency is read from the fitted curve at half-maximal effect. Conditions: CellTiter-Fluor fluorescence, 17 h; series mostly up to 42.5 µM. The method, boiled down: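 Cytotoxicity counter screen run in parallel with the caspase-3/7 assay: CHO-K1 cells, 16hr compound treatment at 37C, then CellTiter-Fluor for 1hr before fluorescence reading.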
In the case of `CC(C)(C)c1ccc(O)c(O)c1`, the Potency is 63.2 µM (active) and 57.7 µM (active).

Turning to `Oc1ccc(C2CNCCc3c2cc(O)c(O)c3Cl)cc1` (stereo unspecified), the Potency entry was “inactive”.

Consider `CCOC(C)(C)C`, for which the Potency result was “inactive”.

Take `CC(=O)Nc1c(I)cc(I)c(C(=O)O)c1I`: the Potency result is “inactive”.

`N=C(N)c1ccccc1`: the Potency result is “inactive”.

For the compound `COc1cc(C(=O)N2CCCCCCC2)cc(OC)c1OC`, the Potency result is “inactive”.

Consider `NS(=O)(=O)c1ccc(C(=O)O)cc1`, for which the Potency result was “inactive”.

For the compound `CC(NC(CCc1ccccc1)C(=O)O)C(=O)N1C(=O)N(C)CC1C(=O)O` (stereo unspecified), the Potency result was “inactive”.

As to `N#Cc1ccc(C2CCCc3cncn32)cc1` (stereo unspecified), the Potency entry is “inactive”.

For the compound `Cc1ccc(Cl)cc1Cl`, the Potency result is “inactive”.

For `CCCC(=O)O[C@]1(C(=O)CO)CC[C@H]2[C@@H]3CCC4=CC(=O)CC[C@]4(C)[C@H]3[C@@H](O)C[C@@]21C`, the Potency result is “inactive”.

`CCOC(=O)c1cccc(N)c1`: the Potency entry was “inactive”.

`CCN(CC)CCOCCOC(=O)C1(c2ccccc2)CCCC1`: the Potency entry was “inactive”.

For the compound `CCCN(CCC)CCc1cccc2c1CC(=O)N2`, the Potency entry is “inactive”.

In the case of `NC(=O)c1cn(Cc2c(F)cccc2F)nn1`, the Potency entry was “inactive”.

As to `CC(C)CNCC(C)C`, the Potency result is “inactive”.

Regarding `O=c1n(CCO)c(=O)n(CCO)c(=O)n1CCO`, the Potency entry was “inactive”.

As to `CCCCCCOC(=O)CCCCC(=O)OCCCCCC`, the Potency entry is “inactive”.

`COc1c(N2C[C@@H]3CCCN[C@@H]3C2)c(F)cc2c(=O)c(C(=O)O)cn(C3CC3)c12`: the Potency entry was “inactive”.

Consider `CO[C@]12C[C@@H](COC(=O)c3cncc(Br)c3)CN(C)[C@@H]1Cc1cn(C)c3cccc2c13`, for which the Potency entry was “inactive”.

`CC(C)(O)C#CC(C)(C)O`: the Potency entry was “inactive”.

`COc1ccc(CCN(C)CCCC(C#N)(c2cc(OC)c(OC)c(OC)c2)C(C)C)cc1OC` (stereo unspecified): the Potency entry is “inactive”.

For the compound `CCN1CCC[C@H]1CNC(=O)c1c(O)c(Cl)cc(Cl)c1OC`, the Potency result is “inactive”.

As for `CCc1cccc2c(CCO)c[nH]c12`, the Potency result was “inactive”.

For the compound `Cn1cc(S(C)=O)c(=O)c2ccc(F)cc21` (stereo unspecified), the Potency entry is “inactive”.

Consider `CC(=O)OCC(CCn1cnc2cnc(N)nc21)COC(C)=O`, for which the Potency entry was “inactive”.

The next test is described as follows: Caspase-3/7 induction in CHO-K1 cells by small molecules, qHTS assay (AID 1346980). Also: nearly all actives have a fitted effect of over 15% in size. The conditions noted are these: CHO-K1 caspase-3/7 induction, Caspase-Glo luminescence, 17 h; series mostly up to 92.4 µM. The method, boiled down: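 Luminescent Caspase-Glo 3/7 read (30min, room temperature) quantified apoptosis induction. Cells were wild-type CHO-K1, treated with compound for 17hr at 37 C and 5% CO2.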
Regarding `CC(C)(C)c1ccc(O)c(O)c1`, the call was inactive.

As for `Oc1ccc(C2CNCCc3c2cc(O)c(O)c3Cl)cc1` (stereo unspecified), the compound was called inactive.

For the compound `CCOC(C)(C)C`, the compound was called inactive.

Regarding `CC(=O)Nc1c(I)cc(I)c(C(=O)O)c1I`, the call was inactive.

For `N=C(N)c1ccccc1`, the compound was called inactive.

For `COc1cc(C(=O)N2CCCCCCC2)cc(OC)c1OC`, the result was inactive.

With `N#Cc1ccc(C2CCCc3cncn32)cc1` (stereo unspecified), the result was inactive.

Turning to `Cc1ccc(Cl)cc1Cl`, the compound was classed as inactive.

As for `COCCc1ccc(OCC(O)CNC(C)C)cc1` (stereo unspecified), the compound was classed as inactive.

Consider `CCCC(=O)O[C@]1(C(=O)CO)CC[C@H]2[C@@H]3CCC4=CC(=O)CC[C@]4(C)[C@H]3[C@@H](O)C[C@@]21C`, for which the compound was called inactive.

For `CCOC(=O)c1cccc(N)c1`, the result was inactive.

In the case of `CCCN(CCC)CCc1cccc2c1CC(=O)N2`, the result was inactive.

Turning to `NC(=O)c1cn(Cc2c(F)cccc2F)nn1`, the compound was called inactive.

Turning to `O=c1n(CCO)c(=O)n(CCO)c(=O)n1CCO`, the compound was called inactive.

As to `CN1CC(=O)NC1=N`, the call was inactive.

Consider `CCCCCCOC(=O)CCCCC(=O)OCCCCCC`, for which the compound was classed as inactive.

Consider `COc1c(N2C[C@@H]3CCCN[C@@H]3C2)c(F)cc2c(=O)c(C(=O)O)cn(C3CC3)c12`, for which the call was inactive.

In the case of `CO[C@]12C[C@@H](COC(=O)c3cncc(Br)c3)CN(C)[C@@H]1Cc1cn(C)c3cccc2c13`, the outcome was inactive.

Turning to `CC(C)(O)C#CC(C)(C)O`, the call was inactive.

For the compound `N=c1nc(N2CCCCC2)cc(N)n1O`, the compound was called inactive.

`CCC(C)S` (stereo unspecified): the caspase-3/7 activation is 1.28% [at 3.27 µM].

`CCc1cccc2c(CCO)c[nH]c12`: the compound was classed as inactive.

Regarding `NS(=O)(=O)c1cc2c(cc1Cl)NC(C1CC3C=CC1C3)NS2(=O)=O` (stereo unspecified), the result was inactive.

As for `O=C(O)CCCc1ccccc1`, the compound was called inactive.

With `CC(=O)OCC(CCn1cnc2cnc(N)nc21)COC(C)=O`, the compound was called inactive.
